# Test results published in PubChem BioAssay AID652010 (The Scripps Research Institute Molecular Screening Center, 2013).
# Screen size: about 370,000 compounds; about 4,100 (1.1%) were called active. Shown is part of a subset that was picked to be rich in actives. Unmarked numbers belong to inactive results.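 How the source made its calls: active means inhibition above the mean over all tested compounds plus 3 SD (cut at about 3.6% in these data); inactive means the rest.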
# Test: DAX1 (NR0B1) inhibitors on StAR promoter, primary screen, cell-based, luminescence, SF-1 (NR5A1), full-length DAX-1 (AID 652010);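 further: 0% = DAX-1 cells with DMSO and 100% = cells lacking DAX-1 with DMSO; higher inhibition means more luminescence from relief of DAX-1 repression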
# Conditions: HEK293T StAR-luciferase reporter, SF-1/DAX-1 repression relief; at 6.8 µM; active compounds read high
row,SMILES,inhibition
1,COc1ccc(N2CCN(CCNS(=O)(=O)c3ccc(C(C)(C)C)cc3)CC2)cc1,-0.04%
2,NNc1cccc(C=Cc2ccccc2)cc1=O,4.11% (active)
3,O=C(NCCc1ccccc1)c1c[nH]c2ccc(F)cc2c1=O,-0.4%
4,Clc1ccccc1-c1cc(COc2ccc3ccccc3c2)no1,0.4%
5,O=C(Nc1ccccc1)Nc1nnc(COc2ccccc2F)s1,0.16%
6,Cc1ccc(C)c(-n2ccnc2SCC(N)=O)c1,-0.07%
7,CC(=O)Nc1cccc(-c2csc(Nc3cccc(C)n3)n2)c1,4.69% (active)
8,CC(OC(=O)CCCOc1ccccc1)C(=O)Nc1ccc(Cl)cn1 (stereo not given),3.13%
9,N#Cc1ccc(CSc2nnc3ccccn23)cc1,-0.37%
10,Cc1ccccc1NC(=O)C1CCN(c2ncccn2)CC1,-0.57%
11,CC1(C(=O)Nc2cccc3c2CCCC3)CCN1C(=O)C1(c2ccccc2)CC1 (stereo not given),-0.73%
12,Cc1ccccc1Nc1nc(N)nc(COC(=O)CCC(=O)c2ccc(F)cc2)n1,1.74%
13,O=C(CC1C(=O)NCCN1Cc1ccc(-c2ccccc2)cc1)NCC1CCOCC1 (stereo not given),-0.29%
14,Clc1ccc(Nc2nc(-c3cccs3)cs2)nc1,5.93% (active)
15,COc1ccc(NC2=CC(=S)NC(C)(C)C2)cc1,-0.32%
16,CN(CC(=O)Nc1ccc(F)cc1)CC(=O)N1CCCCC1,3.7% (active)
17,COc1ccc(Nc2cc(=O)n(-c3ccccc3)c3c2c(=O)n(C)c(=O)n3C)cc1,0.33%
18,COc1cccc(CNC(=O)C2CCCN(c3nc4ccccc4o3)C2)c1OC (stereo not given),-1.08%
19,Clc1ccc2nc(CSc3ccccc3)cn2c1,4.45% (active)
20,O=C(C1CCCO1)N(c1ccc(F)cc1)C1C=CS(=O)(=O)C1 (stereo not given),-0.69%
21,CCC(C)(C)C1CCC(=NNC(=O)c2ccc(Br)o2)CC1 (stereo not given),1.82%
22,Clc1ccc(-n2c(SC/C=C/c3ccccc3)nnc2-c2ccco2)cc1,-1.85%
23,Brc1ccc(COCCc2cn(Cc3ccccc3)c3ccccc23)cc1,1.27%

row,SMILES,inhibition
1,O=C(CSc1nnc(COc2ccccc2)n1Cc1ccco1)c1ccc2ccccc2c1,-1.45%
2,S=C(Nc1ccc(Cl)cc1Cl)N1CCCC1,2.27%
3,CC(C)(C)c1cnnn1-c1ccc([N+](=O)[O-])cc1,0.31%
4,COc1cccc(C(=O)Nc2cc3c(cc2Br)OCCCO3)c1,2.47%
5,COc1ccc(-n2c(SCC(=O)Nc3ccccc3-c3ccccc3)nnc2-c2cccnc2)cc1,-1.84%
6,COC(=O)C[C@@H]1CC[C@@H]2[C@H](COc3ccc(NC(=O)c4cccc(F)c4)cc3C(=O)N2C)O1,0.44%
7,CCCc1cc(C(=O)Nc2ccc(C(=O)OC)cc2)cs1,7.38% (active)
8,COc1ccc(CCNC(=O)CSc2nc(-c3ccc(OC)c(OC)c3)ccc2C#N)cc1,-0.18%
9,O=C(c1cc(-c2cccs2)on1)N1CCCCC1,4.8% (active)
10,O=C(Nc1cccc([N+](=O)[O-])c1)N1CCc2ccccc2C1,4.21% (active)
11,COC(=O)c1ccc2nc(-c3ccc(F)cc3)c(Cc3ccc(C)cc3)n2c1,0.98%
12,COc1cc(SC)ccc1C(=O)Nc1nc(C)cs1,-3.74%
13,N/C(=N\OC(=O)CC1CCCCC1)c1ccccc1,-0.16%
14,Cc1nc(N)sc1N=Nc1c(C)n(C)n(-c2ccccc2)c1=O,0.04%
15,O=C(O)c1ccc2c(=O)n3c(nc2c1)/C(=C/c1ccc(OC(F)F)cc1OC(F)F)CC3,0.3%
16,COc1cccc(/C=C2\CC3(OC(C)=O)CCCN2C3)c1 (stereo not given),1.86%
17,COC(=O)C1CN(Cc2ccc(F)cc2)CCS(=O)(=O)N1Cc1ccc(Cl)cc1 (stereo not given),-1.11%
18,CC(NC(=O)COC(=O)c1ccc2ccccc2n1)c1ccccc1 (stereo not given),0.44%
19,O=C(NCc1ccc(F)cc1)c1cc(C2CCCCN2C(=O)c2ccccn2)on1 (stereo not given),-1.23%
20,CCOCCCNC(=O)c1cc2c(=O)n3ccccc3nc2s1,0.63%
21,O=C(Oc1cccc(NC2=NS(=O)(=O)c3ccccc32)c1)c1ccncc1,0.31%
22,C/C(=N/NC(=S)Nc1ccccc1)c1ccc2c(c1)OCO2,0.83%
23,COc1ccc(S(=O)(=O)n2nc(C)c(S(=O)(=O)N3CCOCC3)c2C)cc1,-0.25%

row,SMILES,inhibition
1,CCc1ccccc1NC(=O)CSc1nnc(-c2cccs2)o1,-1.18%
2,CCCCNc1cccc2c1S(=O)(=O)N[C@@H](C)CO2,-0.56%
3,CC1CCN(c2ccc(C(=O)O)cc2NS(=O)(=O)c2ccc(Br)s2)CC1,-1.22%
4,Cc1ccc(Cn2cc(COC(=O)N(C)Cc3ccccc3)nn2)cc1,-0.12%
5,CC(=O)C1=C(C)N(Cc2ccc(Cl)cc2)C(=S)NC1c1ccc(F)cc1 (stereo not given),0.31%
6,Cc1cc(C)nc(Nc2n[nH]c(-c3ccccc3N)n2)n1,4.12% (active)
7,COC(=O)C1=C(C)N(Cc2ccc(C(F)(F)F)cc2)C(=NCc2ccc(C(F)(F)F)cc2)NC1c1cccc(Cl)c1 (stereo not given),0.24%
8,CCNC(=O)c1sccc1-n1cccc1,-0.31%
9,CCCCN1CCN(C(=O)c2ccc3c(c2)NC(=O)C(C)(C)O3)CC1,0.65%
10,CC1CC(C)CN(CCCNC(=O)c2csc3c2CCCCC3)C1 (stereo not given),0.43%
11,CC1(C)OC(=O)C2=C(CC(CCc3ccccc3)OC2c2ccc(Cl)cc2)O1 (stereo not given),-1.2%
12,CCOC(=O)c1c(S(=O)(=O)Nc2ccc(CN3CCC(C)CC3)cc2)c(C)n(C)c1C,5.11% (active)
13,O=C(NNC(=S)NC1CCCCC1)c1ccccc1Cl,2.28%
14,O=C(NC(=S)NC1CCCCC1)c1ccc(Cl)cc1,7.22% (active)
15,CCN(CC(=O)Nc1c(F)cccc1F)C(=O)c1cnc(C)cn1,4.81% (active)
16,COC(=O)c1cc(S(=O)(=O)N2CCN(C(=O)C3CCCO3)CC2)cn1C (stereo not given),0.73%
17,COc1cccc(NS(=O)(=O)c2ccc(-c3coc(C)n3)cc2)c1,-0.43%
18,C=CCN1C(C(=O)OC)CN(Cc2cn(Cc3ccccc3)nn2)CCS1(=O)=O (stereo not given),-0.18%
19,CC(C)Cc1cc(C(=O)NCCc2ccccc2)no1,4.87% (active)
20,CC(=O)OCCN1CCCC12CCC(c1ccccc1)CC2 (stereo not given),-0.24%
21,Nc1ncnc2c1ncn2C1OC(CO)CC1O (stereo not given),-1.04%
22,Cc1c(C(C)c2ccccc2O)[nH]c2ccccc12 (stereo not given),-1.62%
23,CC[C@]12c3[nH]c4cc(CCC(=O)N(C)C)ccc4c3CCN1C(=O)[C@@H](CC(=O)NCc1ccco1)C[C@@H]2C(=O)N1CCN(C(=O)c2ccco2)CC1,0.22%

row,SMILES,inhibition
1,CC(C)(C)c1ccc(/C=C/C(=O)NCCCn2ccnc2)cc1,0.37%
2,CCOC(=O)Cn1c2c(n(-c3ccc(F)cc3)c1=O)C=C(c1ccccc1)[C@@H](C)C(C(=O)N(C)C1CCCCC1)=C2,-1.69%
3,O=C(NCC(=O)N1CCCCCCC1)c1ccccc1Cl,-0.28%
4,Fc1ccccc1-c1cc2cc3c(cc2cn1)OCO3,1.9%
5,O=C(NCc1ccco1)C1CCCN(S(=O)(=O)c2ccc(Cl)s2)C1 (stereo not given),-1.13%
6,CCOC(=O)c1ccc(NC(=O)c2ccc(NC(=O)C3CCCO3)cc2)cc1 (stereo not given),-1.16%
7,Nc1nc2cc(Cl)ccc2n1N,0.18%
8,COc1ccc(C(=O)COC(=O)C(O)c2ccccc2)c(OC)c1 (stereo not given),3.84% (active)
9,CC(c1nnc(SCC(=O)Nc2sccc2C#N)n1-c1ccc(Cl)cc1)N(C)C (stereo not given),0.06%
10,COc1ccc(-c2ccc(CN3C(C(C)C)C(=O)N(Cc4cn(CC5CCCCC5)nn4)CCS3(=O)=O)cc2)cn1 (stereo not given),-0.19%
11,COc1cccc(C(NC(C)=O)c2nc(-c3cnc4ccccc4c3)cs2)c1 (stereo not given),-0.06%
12,CC1CCCN(CC(O)COc2ccc3c(c2)OCO3)C1 (stereo not given),0.13%
13,O=C(CSc1nnc2n1CCCN2)c1ccccc1,0.61%
14,O=C(Nc1nnc(-c2ccccc2F)s1)c1ccccc1F,0.85%
15,O=C(NN=Cc1ccccc1)c1ccccc1,3.83% (active)
16,COc1ccc(-c2csc(Cc3nc(O)cs3)n2)cc1,4.06% (active)
17,O=C(COC(=O)c1ccc2ncsc2c1)Nc1ccc(Cl)cc1,-0.21%
18,COC(=O)c1ccccc1-n1cc(COC(=O)NCCc2ccccc2)nn1,-0.35%
19,COC(=O)[C@]12C[C@H](CC(=O)NCc3ccccc3)C(=O)N(CCc3ccc(OC)c(OC)c3)C1=C[C@H](C(C)(C)C)O[C@@H]2C,-0.61%
20,COc1cccc(CNC(=O)[C@H]2CCCN2C(=O)[C@H]2CCCN2C(=O)c2cc(F)cc(F)c2)c1,0.51%
21,COc1ccc(C#CCNCc2ccc(OC)cc2OC)cc1,-1.39%
